Experimental data: the supplement of paper PMC10849652
Targets with a hit are over-represented here; the source holds about 7,900 in all. About 0.6% of all pairs of compound and target were hits.

How the values were obtained:
Test in all cases: log2 fold change, soluble protein after heating vs DMSO (PISA); higher = thermal stabilisation; K562 cells, 10 uM, 30 min; active = over 0.2 and 3.5 SD of the protein, either way, in both replicates (recomputed)
erlotinib = compound: C#Cc1cccc(Nc2ncnc3cc(OCCOC)c(OCCOC)cc23)c1 [erlotinib]
In short: (§1)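 Quantification of soluble protein used TMTpro 16plex LC-MS/MS, with channel sums equalised. Samples were the supernatant after 21,000xg for 90 min of pooled aliquots from K562 cells (2×10^6 cells/mL) treated with 10 μM compound for 30 min, heated for 3 min over 48°C-58°C, and extracted in PBS with 0.5% NP-40 at 4°C. Values, from duplicates, describe thermal stability against control samples on a log2 fold-change scale.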

[1] = compound: C/C(=N\NC(=O)C1=CC(=CC=C1)S(=O)(=O)N2CCOCC2)/C3=C(C=CC(=C3)Cl)O
In short: as §1

[2] = compound: C1=CC(=C(C=C1Cl)C2=NC3=NC=CN=C3C(=N2)NC4=CC=NC=C4)F
In short: as §1

[3] = compound: C1=CC(=CC=C1C2=NC3=C(N2)C=C(C=C3)C(=O)N)OC4=CC=C(C=C4)Cl
In short: as §1

[4] = compound: C1=CC2=C(C=CC(=C2)/C=C\3/C(=O)NC(=NCC4=CC=CS4)S3)N=C1
In short: as §1

[5] = compound: C1=CC2=NC=CN=C2C=C1/C=C/3\C(=O)NC(=O)S3
In short: as §1

[6] = compound: C1=CC=C(C=C1)C2=NC(=C(N2)C3=CC=NC=C3)C4=CC(=C(C=C4)Cl)O
In short: as §1

[7] = compound: C1=CC=C2C(=C1)C3=NNC4=CC=CC(=C43)C2=O
In short: as §1

[8] = compound: C1CCN(C1)C(=O)NC2=CC=CC(=C2)NC3=NC=C(C(=N3)NCCC4=CN=CN4)Br
In short: as §1

[9] = compound: C1CN(CCC1(CC2=CC=C(C=C2)Cl)N)C3=NC=NC4=C3C=CN4
In short: as §1

IRAK-1-4 Inhibitor I = compound: C1COCCN1CCN2C3=CC=CC=C3N=C2NC(=O)C4=CC(=CC=C4)[N+](=O)[O-] [IRAK-1-4 Inhibitor I]
In short: as §1

ibrutinib = compound: C=CC(=O)N1CCC[C@@H](n2nc(-c3ccc(Oc4ccccc4)cc3)c3c(N)ncnc32)C1 [ibrutinib]
In short: as §1

[10] = compound: CC(=O)c1cnc2ccc(-c3cc(Cl)c(O)c(Cl)c3)nc2c1N[C@H]1CC[C@H](CN(C)C)CC1
In short: as §1

ralimetinib = compound: CC(C)(C)Cn1c(N)nc2ccc(-c3[nH]c(C(C)(C)C)nc3-c3ccc(F)cc3)nc21 [ralimetinib]
In short: as §1

[11] = compound: CC(C)(O)CC(=O)NCCn1ccc2ncnc(Nc3ccc(Oc4cccc(C(F)(F)F)c4)c(Cl)c3)c21
In short: as §1

[12] = compound: CC(C)C1=C2N=C(C=C(N2N=C1)NCC3=CC=CC=C3)NCCCCCCN
In short: as §1

[13] = compound: CC(C)C[C@@H](C=O)NC(=O)[C@H](CC(C)C)NC(=O)[C@H](CC(C)C)NC(=O)OCc1ccccc1
In short: as §1

pinometostat = compound: CC(C)N(C[C@H]1O[C@@H](n2cnc3c(N)ncnc32)[C@H](O)[C@@H]1O)[C@H]1C[C@@H](CCc2nc3cc(C(C)(C)C)ccc3[nH]2)C1 [pinometostat]
In short: as §1

[14] = compound: CC1=C(C(CC(=O)N1)C2=CC=C(C=C2)C(F)(F)F)C(=O)NC3=C(C=C4C(=C3)C=NN4)F
In short: as §1

[15] = compound: CC1=C(C2=C(C=C1)C(=O)C3=CC=CC=C3N2CCCN)C
In short: as §1

Measured: log2 fold change

NDUFA12 (UniProt Q9UI09)
Sequence of UniProt Q9UI09 (Q9UI09 whole entry, looked up): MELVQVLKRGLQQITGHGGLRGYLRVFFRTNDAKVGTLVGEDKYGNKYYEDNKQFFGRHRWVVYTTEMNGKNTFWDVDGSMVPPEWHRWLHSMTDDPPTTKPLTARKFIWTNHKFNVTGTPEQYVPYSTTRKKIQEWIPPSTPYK
active: [12] -0.31
inactive: erlotinib -0.014 | [1] 0.011 | [2] 0.016 | [3] 0.147 | [4] 0.075 | [5] 0.001 | [6] 0.061 | [7] -0.007 | [8] 0.028 | [9] -0.031 | IRAK-1-4 Inhibitor I 0.05 | ibrutinib -0.078 | [10] -0.04 | ralimetinib -0.043 | [11] -0.128 | [13] 0.021 | pinometostat -0.06 | [14] -0.012 | [15] 0.122

OSTM1 (UniProt Q86WC4)
Sequence of UniProt Q86WC4 (Q86WC4 whole entry, looked up): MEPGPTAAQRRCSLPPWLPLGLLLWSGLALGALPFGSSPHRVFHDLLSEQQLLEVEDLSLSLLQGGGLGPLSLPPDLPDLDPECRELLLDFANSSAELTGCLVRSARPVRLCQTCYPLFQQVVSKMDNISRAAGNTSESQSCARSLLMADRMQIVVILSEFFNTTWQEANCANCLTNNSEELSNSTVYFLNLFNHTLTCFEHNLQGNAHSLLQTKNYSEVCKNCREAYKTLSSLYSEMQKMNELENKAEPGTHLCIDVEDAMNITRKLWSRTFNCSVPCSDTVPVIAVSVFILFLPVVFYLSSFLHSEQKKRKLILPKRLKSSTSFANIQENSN
inactive: erlotinib 0.034 | [1] 0.111 | [2] 0.077 | [3] 0.107 | [4] -0.106 | [5] 0.001 | [6] 0.044 | [7] -0.047 | [8] -0.035 | [9] -0.002 | IRAK-1-4 Inhibitor I 0.05 | ibrutinib -0.006 | [10] 0.013 | ralimetinib 0.042 | [11] -0.081 | [12] -0.041 | [13] 0.079 | pinometostat -0.056 | [14] 0.015 | [15] -0.024

MRPS21 (UniProt P82921)
inactive: erlotinib 0.014 | [1] -0.04 | [2] -0.096 | [3] 0.042 | [4] -0.241 | [5] -0.138 | [6] -0.019 | [7] 0.297 | [8] -0.091 | [9] -0.07 | IRAK-1-4 Inhibitor I -0.143 | ibrutinib 0.029 | [10] 0.172 | ralimetinib -0.038 | [11] -0.069 | [12] 0.063 | [13] 0.063 | pinometostat 0.052 | [14] -0.091 | [15] -0.207

MKNK1 (UniProt Q9BUB5)
Sequence of UniProt Q9BUB5 (Q9BUB5 whole entry, looked up): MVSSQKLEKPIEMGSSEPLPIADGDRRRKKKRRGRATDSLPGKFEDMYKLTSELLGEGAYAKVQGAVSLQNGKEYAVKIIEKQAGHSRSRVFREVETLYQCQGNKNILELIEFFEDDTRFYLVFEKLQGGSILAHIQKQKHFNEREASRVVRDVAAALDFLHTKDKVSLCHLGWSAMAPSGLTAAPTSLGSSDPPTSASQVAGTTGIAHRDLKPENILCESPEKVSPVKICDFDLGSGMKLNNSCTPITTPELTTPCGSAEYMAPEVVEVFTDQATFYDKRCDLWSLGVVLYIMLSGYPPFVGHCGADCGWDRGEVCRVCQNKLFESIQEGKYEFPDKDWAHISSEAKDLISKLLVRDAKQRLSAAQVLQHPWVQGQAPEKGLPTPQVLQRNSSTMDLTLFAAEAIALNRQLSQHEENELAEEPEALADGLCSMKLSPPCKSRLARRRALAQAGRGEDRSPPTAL
inactive: [1] 0.09 | [2] -0.05 | [3] 0 | [4] 0.011 | [5] 0.081 | [6] -0.028 | [7] 0.001 | [8] -0.051 | [9] -0.066 | IRAK-1-4 Inhibitor I -0.078 | ibrutinib -0.034 | [10] 0.059 | ralimetinib 0.117 | [11] -0.032 | [12] -0.065 | [13] 0.168 | pinometostat -0.019 | [14] -0.018 | [15] 0.057
active: erlotinib 0.305

MTMR14 (UniProt Q8NCE2)
Sequence of UniProt Q8NCE2 (Q8NCE2 whole entry, looked up): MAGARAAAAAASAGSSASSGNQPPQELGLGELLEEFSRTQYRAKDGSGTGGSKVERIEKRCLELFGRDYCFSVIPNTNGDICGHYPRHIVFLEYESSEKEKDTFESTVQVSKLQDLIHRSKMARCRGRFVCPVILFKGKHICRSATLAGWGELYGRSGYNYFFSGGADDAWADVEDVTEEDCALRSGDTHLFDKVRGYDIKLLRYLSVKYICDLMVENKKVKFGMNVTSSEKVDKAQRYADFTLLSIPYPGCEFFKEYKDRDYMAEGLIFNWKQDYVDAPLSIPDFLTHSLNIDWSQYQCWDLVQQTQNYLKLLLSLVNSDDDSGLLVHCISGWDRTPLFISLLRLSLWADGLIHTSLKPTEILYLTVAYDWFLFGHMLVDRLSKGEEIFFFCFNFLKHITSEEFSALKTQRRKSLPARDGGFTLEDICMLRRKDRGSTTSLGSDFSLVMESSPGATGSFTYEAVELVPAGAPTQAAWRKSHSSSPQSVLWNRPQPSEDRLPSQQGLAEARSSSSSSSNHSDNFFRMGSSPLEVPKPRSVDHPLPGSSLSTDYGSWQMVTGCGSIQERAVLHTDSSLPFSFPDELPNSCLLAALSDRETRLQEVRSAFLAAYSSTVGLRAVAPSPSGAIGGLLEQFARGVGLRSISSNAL
inactive: erlotinib -0.019 | [1] 0.009 | [2] 0.047 | [3] 0.037 | [4] 0.002 | [5] 0.009 | [6] -0.038 | [7] -0.05 | [8] -0.05 | [9] 0.028 | IRAK-1-4 Inhibitor I 0.027 | ibrutinib -0.069 | [10] -0.015 | ralimetinib 0.004 | [11] 0.028 | [12] -0.04 | [13] -0.004 | pinometostat -0.041 | [14] 0.06 | [15] -0.029

MORC3 (UniProt Q14149)
active: [15] 0.595
inactive: erlotinib 0.022 | [1] 0.084 | [2] 0.171 | [3] 0.035 | [4] -0.024 | [5] 0.068 | [6] 0.012 | [7] 0.014 | [8] -0.026 | [9] -0.162 | IRAK-1-4 Inhibitor I 0.021 | ibrutinib -0.047 | [10] 0.023 | ralimetinib -0.024 | [11] -0.122 | [12] -0.051 | [13] 0.002 | pinometostat -0.026 | [14] -0.039

NA, A0A0B4J2A0
inactive: erlotinib -0.037 | [1] 0.07 | [2] 0.065 | [3] -0.009 | [4] 0.037 | [5] 0.038 | [6] 0.108 | [7] 0.026 | [8] -0.055 | [9] -0.007 | IRAK-1-4 Inhibitor I 0.014 | ibrutinib -0.015 | [10] -0.072 | ralimetinib -0.023 | [11] -0.105 | [12] 0.044 | [13] 0.031 | pinometostat 0.018 | [14] 0.051 | [15] 0.107

NPC1 (UniProt O15118)
Sequence of UniProt O15118 (O15118 whole entry, looked up): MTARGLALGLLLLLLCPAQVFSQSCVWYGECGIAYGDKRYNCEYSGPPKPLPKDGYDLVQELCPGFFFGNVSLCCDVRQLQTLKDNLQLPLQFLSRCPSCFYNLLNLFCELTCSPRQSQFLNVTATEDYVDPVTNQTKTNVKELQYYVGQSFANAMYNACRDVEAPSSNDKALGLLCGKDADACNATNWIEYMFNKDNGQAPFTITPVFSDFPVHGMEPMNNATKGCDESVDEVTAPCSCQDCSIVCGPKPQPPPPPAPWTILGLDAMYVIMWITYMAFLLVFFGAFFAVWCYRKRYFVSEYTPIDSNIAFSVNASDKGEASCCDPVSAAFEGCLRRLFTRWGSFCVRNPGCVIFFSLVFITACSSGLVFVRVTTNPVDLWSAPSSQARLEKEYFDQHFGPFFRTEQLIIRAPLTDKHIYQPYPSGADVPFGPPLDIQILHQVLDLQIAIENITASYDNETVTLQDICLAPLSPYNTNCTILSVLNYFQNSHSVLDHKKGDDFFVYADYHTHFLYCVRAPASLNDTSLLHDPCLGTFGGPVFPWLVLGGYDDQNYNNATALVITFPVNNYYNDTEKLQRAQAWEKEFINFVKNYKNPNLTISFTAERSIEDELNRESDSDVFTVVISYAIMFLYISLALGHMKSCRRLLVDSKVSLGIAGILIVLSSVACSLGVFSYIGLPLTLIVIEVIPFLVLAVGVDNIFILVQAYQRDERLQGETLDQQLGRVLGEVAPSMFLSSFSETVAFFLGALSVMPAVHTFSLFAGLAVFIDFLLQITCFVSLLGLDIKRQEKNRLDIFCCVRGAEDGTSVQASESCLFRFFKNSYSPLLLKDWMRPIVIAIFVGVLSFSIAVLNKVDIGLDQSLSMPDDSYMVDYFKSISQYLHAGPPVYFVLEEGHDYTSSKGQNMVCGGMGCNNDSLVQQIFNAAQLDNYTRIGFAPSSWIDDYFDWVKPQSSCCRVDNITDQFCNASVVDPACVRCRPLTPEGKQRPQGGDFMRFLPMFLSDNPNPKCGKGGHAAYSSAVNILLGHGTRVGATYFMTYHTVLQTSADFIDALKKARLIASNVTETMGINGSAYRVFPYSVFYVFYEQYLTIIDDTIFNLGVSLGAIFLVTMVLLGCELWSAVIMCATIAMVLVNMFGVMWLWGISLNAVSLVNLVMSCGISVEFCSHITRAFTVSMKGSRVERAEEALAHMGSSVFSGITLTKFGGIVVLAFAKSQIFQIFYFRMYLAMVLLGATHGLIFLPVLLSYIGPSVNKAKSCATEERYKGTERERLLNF
inactive: erlotinib 0.027 | [1] -0.033 | [2] -0.004 | [3] 0.025 | [4] -0.01 | [5] 0.028 | [6] 0.011 | [7] -0.027 | [8] 0.058 | [9] 0.069 | IRAK-1-4 Inhibitor I 0.014 | ibrutinib 0.03 | [10] 0.031 | ralimetinib -0.041 | [11] 0.028 | [12] -0.184 | [13] 0.006 | pinometostat -0.055 | [14] 0.078 | [15] -0.147

NFATC3 (UniProt Q12968)
inactive: erlotinib 0.121 | [1] 0.197 | [2] 0.024 | [3] 0 | [4] 0.039 | [5] -0.013 | [6] -0.019 | [7] -0.101 | [8] -0.01 | [9] -0.027 | IRAK-1-4 Inhibitor I -0.116 | ibrutinib 0.01 | [11] -0.105 | [12] -0.209 | [13] 0.145 | pinometostat 0.053 | [14] 0.015 | [15] -0.036
active: [10] -0.406 | ralimetinib 0.386

NDUFS7 (UniProt O75251)
Sequence of UniProt O75251 (O75251 whole entry, looked up): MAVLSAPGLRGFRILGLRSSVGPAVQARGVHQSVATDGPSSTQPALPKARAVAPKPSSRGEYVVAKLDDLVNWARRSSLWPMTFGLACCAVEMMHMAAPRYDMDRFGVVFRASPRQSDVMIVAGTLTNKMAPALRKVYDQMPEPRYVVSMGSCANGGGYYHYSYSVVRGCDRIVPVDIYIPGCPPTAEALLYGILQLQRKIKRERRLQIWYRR
inactive: erlotinib 0.129 | [1] -0.011 | [2] 0.039 | [3] -0.011 | [4] 0.062 | [5] 0.038 | [6] -0.052 | [7] 0.035 | [8] 0.045 | [9] 0.011 | IRAK-1-4 Inhibitor I 0.045 | ibrutinib -0.04 | [10] -0.016 | ralimetinib -0.1 | [11] -0.1 | [12] -0.086 | [13] 0.05 | pinometostat -0.03 | [14] -0.005 | [15] 0.043

MYH10 isoform 3 (UniProt P35580)
inactive: erlotinib -0.002 | [1] 0.043 | [2] 0.089 | [3] -0.032 | [4] 0.006 | [5] 0.01 | [6] 0.034 | [7] 0.021 | [8] 0.015 | [9] -0.024 | IRAK-1-4 Inhibitor I 0.024 | ibrutinib -0.022 | [10] -0.011 | ralimetinib -0.04 | [11] -0.069 | [12] -0.05 | [13] -0.001 | pinometostat -0.015 | [14] -0.019 | [15] -0.024

NOL7 (UniProt Q9UMY1)
Sequence of UniProt Q9UMY1 (Q9UMY1 whole entry, looked up): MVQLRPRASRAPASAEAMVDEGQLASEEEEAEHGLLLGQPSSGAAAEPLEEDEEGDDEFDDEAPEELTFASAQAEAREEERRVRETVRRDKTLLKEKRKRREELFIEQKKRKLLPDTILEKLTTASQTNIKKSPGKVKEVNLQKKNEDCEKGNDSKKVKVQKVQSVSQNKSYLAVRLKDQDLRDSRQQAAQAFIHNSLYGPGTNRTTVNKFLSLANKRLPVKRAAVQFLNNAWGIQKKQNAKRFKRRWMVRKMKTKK
inactive: erlotinib -0.151 | [1] -0.208 | [3] 0.005 | [4] -0.179 | [5] 0 | [6] -0.071 | [7] -0.058 | [8] 0.045 | [9] -0.189 | IRAK-1-4 Inhibitor I -0.139 | ibrutinib 0.036 | [10] 0.158 | ralimetinib 0.041 | [11] 0.043 | [12] 0.016 | [13] 0.141 | pinometostat 0.242 | [14] 0.059 | [15] -0.485
active: [2] -0.728

MPHOSPH10 (UniProt O00566)
Sequence of UniProt O00566 (O00566 whole entry, looked up): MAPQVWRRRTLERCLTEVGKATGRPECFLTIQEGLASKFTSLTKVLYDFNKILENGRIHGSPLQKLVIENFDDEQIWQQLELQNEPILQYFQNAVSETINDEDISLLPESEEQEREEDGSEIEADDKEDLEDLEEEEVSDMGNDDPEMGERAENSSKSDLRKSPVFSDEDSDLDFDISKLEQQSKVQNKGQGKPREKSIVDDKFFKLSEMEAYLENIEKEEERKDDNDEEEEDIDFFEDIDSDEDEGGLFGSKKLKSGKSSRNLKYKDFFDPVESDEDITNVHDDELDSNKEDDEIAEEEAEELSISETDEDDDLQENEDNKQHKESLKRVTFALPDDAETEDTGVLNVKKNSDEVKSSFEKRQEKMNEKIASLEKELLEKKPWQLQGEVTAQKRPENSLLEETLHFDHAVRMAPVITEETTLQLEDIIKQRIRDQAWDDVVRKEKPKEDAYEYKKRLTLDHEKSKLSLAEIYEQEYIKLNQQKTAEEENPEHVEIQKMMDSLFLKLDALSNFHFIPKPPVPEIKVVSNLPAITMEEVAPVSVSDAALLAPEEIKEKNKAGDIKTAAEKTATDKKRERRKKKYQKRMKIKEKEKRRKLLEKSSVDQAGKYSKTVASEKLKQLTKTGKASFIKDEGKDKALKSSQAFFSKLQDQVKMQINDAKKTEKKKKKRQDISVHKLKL
inactive: erlotinib -0.079 | [1] -0.005 | [2] -0.412 | [3] -0.023 | [4] 0.031 | [5] 0.061 | [6] 0.07 | [7] -0.004 | [8] 0.024 | [9] -0.023 | IRAK-1-4 Inhibitor I -0.215 | ibrutinib -0.022 | [10] -0.064 | ralimetinib 0.144 | [11] 0.089 | [12] -0.071 | [13] 0.053 | pinometostat 0.113 | [14] 0.021 | [15] -0.56

MRPS12 (UniProt O15235)
inactive: erlotinib -0.013 | [1] 0.008 | [2] -0.13 | [3] 0.095 | [4] -0.052 | [5] 0.018 | [6] 0.099 | [7] 0.165 | [8] 0.025 | [9] -0.063 | IRAK-1-4 Inhibitor I 0.05 | ibrutinib -0.031 | [10] -0.033 | ralimetinib -0.017 | [11] -0.053 | [12] -0.123 | [13] 0.092 | pinometostat 0.111 | [14] 0.014 | [15] -0.224

NA, A0A096LPI6
inactive: erlotinib -0.009 | [1] -0.009 | [2] 0.047 | [3] 0.02 | [4] -0.051 | [5] 0.04 | [6] 0.023 | [7] -0.004 | [8] 0.008 | [9] 0.035 | IRAK-1-4 Inhibitor I 0.065 | ibrutinib 0.022 | [10] 0.046 | ralimetinib -0.057 | [11] 0.008 | [12] 0.058 | [13] -0.016 | pinometostat -0.043 | [14] 0.018 | [15] 0.004

NUDT21 (UniProt O43809)
Sequence of UniProt O43809 (O43809 whole entry, looked up): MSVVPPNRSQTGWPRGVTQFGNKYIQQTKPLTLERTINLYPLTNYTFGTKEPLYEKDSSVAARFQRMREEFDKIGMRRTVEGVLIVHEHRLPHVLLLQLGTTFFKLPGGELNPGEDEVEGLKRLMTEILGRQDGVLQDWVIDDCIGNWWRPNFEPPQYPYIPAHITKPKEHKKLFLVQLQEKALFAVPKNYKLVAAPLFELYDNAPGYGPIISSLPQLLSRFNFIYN
active: [10] -0.33 | [15] 0.246
inactive: erlotinib -0.02 | [1] 0.07 | [2] -0.127 | [3] 0.047 | [4] -0.035 | [5] -0.015 | [6] -0.026 | [7] 0.008 | [8] 0.003 | [9] -0.089 | IRAK-1-4 Inhibitor I -0.057 | ibrutinib 0.014 | ralimetinib -0.022 | [11] 0.077 | [12] 0.066 | [13] 0.034 | pinometostat -0.022 | [14] -0.005
